Activity change, negative = inhibition and Potency data for 28 compounds are collected here from PubChem BioAssay (NCATS).

Values joined by “and” are separate entries in the source; they are usually repeats but may differ in a detail not shown here. Equal values may be shown once. Inconclusive results are not listed. Unmarked numbers belong to inactive results. Active and inactive are the calls of the source. Unless noted, calls follow the shape of the dose curve; as a rule, active = well fitted curve in either direction with a large enough effect (not every such curve was filed as active); inconclusive = small, poorly fitted or top-dose-only effect, or another doubt; inactive = flat fitted curve, though single readings scatter.

The nature of test [1]: AP1 Signaling Pathway (AID 357).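 Also: ME-180 reporter cells stimulated with EGF at its EC50 level; % is scaled to controls: 0 for no effect and ±100 for the full control effect.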 The conditions noted are these: ME-180 (cervical carcinoma) AP-1-bla reporter, EGF-induced, beta-lactamase ratio, 5 h. The essentials: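 Titration-series screen for positive or negative modulators of EC50 EGF-induced signaling in ME-180 cells carrying an AP-1-driven beta-lactamase reporter. After 5 hours at 37 degrees Celsius, CCF4 460nm/530nm emission ratio gave %Activity; AC50 values derived.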

Test [2] addresses Cytochrome P450 1A2 (Homo sapiens) (UniProt P05177). In words: p450-cyp1a2 (AID 410; calls by dose curve; also: potency is read from the fitted curve at half-maximal effect;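 as to Activity change, negative = inhibition: -100% = full effect of reference inhibitor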). The conditions noted are these: recombinant CYP1A2, luciferin-ME demethylation, luminescence; series mostly up to 57 µM. The essentials: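 20nM CYP1A2 with 100uM Luciferin-ME (at Km) in 100mM KPO4; compound preincubated 10 min, NADPH regeneration added, 60 min at room temperature. Luciferin quantified by luminescence after detection reagent; normalized to 57 uM furafylline.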

Test [3] in a line: NFAT Signaling Pathway (AID 444).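 Also: carbachol stimulus at about its EC50 of 1 µM final; % is scaled to controls: 0 for no effect and ±100 for the full control effect.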 The conditions noted are these: Jurkat NFAT-bla M1, carbachol, beta-lactamase ratio, 5 h. The essentials: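 Jurkat cells with NFAT-driven β-lactamase reporter and co-expressed M1 receptor, stimulated with carbachol (final 1 uM, ~EC50), compound titration, 5 h at 37 °C. CCF4 loaded 1 h at RT; 460/530 nm ratio gave %activity and AC50.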
A short description of test [4]: Cell Viability - BJ (AID 421; calls by dose curve;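 also: potency is read from the fitted curve at half-maximal effect; cells exposed to compound for 40 hours at 37 °C before readout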). The conditions noted are these: BJ fibroblast viability, qHTS. The essentials:
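Luminescent ATP signal (CellTiter-Glo, 20 min at room temperature) served as the read-out of viable BJ cells after 40 hours of compound treatment. Responses were scaled between DMSO and 100 uM tamoxifen, and AC50 values were obtained by Hill modeling.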

A short description of test [5]: Cell Viability - Jurkat (AID 426;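 active = dose-dependent loss of cell ATP signal giving a full or clear fitted curve, ranked by lower potency value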; also: potency is read from the fitted curve at half-maximal effect). The conditions noted are these: qHTS. A digest of the protocol: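 Jurkat (Clone E6-1) cells, 5000/well in complete medium, exposed to compounds for 40 hr at 37C; intracellular ATP measured by CellTiter-Glo luminescence after 20 min at room temperature. AC50 from Hill fits.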
Test [6] can be described thus: Cell Viability - Hek293 (AID 427;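 active = compounds whose dose-response curve shows a full or clear partial loss of cell viability, called from curve shape rather than a numeric limit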;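 also: potency is read from the fitted curve at half-maximal effect; cells exposed to compound for 40 hours at 37 °C before reading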). The conditions noted are these: qHTS. A digest of the protocol: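 Luminescent ATP read-out (CellTiter-Glo, 20 min RT) after 40 hr compound exposure at 37 °C in complete medium. Signal normalized to DMSO (basal) and 100 uM tamoxifen (100% inhibition); concentration-response fitted with the standard Hill equation to give AC50.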
A short description of test [7]: Cell Viability - HepG2 (AID 433; calls by dose curve;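 also: potency is read from the fitted curve at half-maximal effect; potency for ATP loss meaning cytotoxicity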). The conditions noted are these: qHTS. A digest of the protocol:
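Read-out is luciferase-based quantitation of cellular ATP as a measure of viable HepG2 cells after 40 h treatment at 37 °C. Signal decrease is scaled between DMSO-only and 100 uM tamoxifen controls, with AC50 fitted by the Hill equation.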

Test [8] can be described thus: Cell Viability - MRC5 (AID 434; calls by dose curve;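 also: potency is read from the fitted curve at half-maximal effect; potency reflects cytotoxicity seen as loss of intracellular ATP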). The conditions noted are these: MRC5 lung fibroblast viability, qHTS. A digest of the protocol:
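MRC5 normal human lung fibroblasts, 1500 cells/well, exposed to compound for 40 hr at 37 C. Cellular ATP was read by CellTiter-Glo luminescence; data normalized to DMSO and 100 uM tamoxifen, with AC50 from Hill fits.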

Test [9] in a line: Cell Viability - SK-N-SH (AID 435; calls by dose curve;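 also: potency is read from the fitted curve at half-maximal effect; compound exposure lasted 40 h at 37 °C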). The conditions noted are these: SK-N-SH neuroblastoma cell viability qHTS. The essentials: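 Luminescent ATP signal served as the viability read-out after 40 hours of compound treatment of human neuroblastoma SK-N-SH cells. Concentration-response data, scaled between DMSO and 100 uM tamoxifen, gave AC50 values by standard Hill modeling.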

Sequence of Cytochrome P450 1A2 (Homo sapiens) (P05177 whole entry, looked up): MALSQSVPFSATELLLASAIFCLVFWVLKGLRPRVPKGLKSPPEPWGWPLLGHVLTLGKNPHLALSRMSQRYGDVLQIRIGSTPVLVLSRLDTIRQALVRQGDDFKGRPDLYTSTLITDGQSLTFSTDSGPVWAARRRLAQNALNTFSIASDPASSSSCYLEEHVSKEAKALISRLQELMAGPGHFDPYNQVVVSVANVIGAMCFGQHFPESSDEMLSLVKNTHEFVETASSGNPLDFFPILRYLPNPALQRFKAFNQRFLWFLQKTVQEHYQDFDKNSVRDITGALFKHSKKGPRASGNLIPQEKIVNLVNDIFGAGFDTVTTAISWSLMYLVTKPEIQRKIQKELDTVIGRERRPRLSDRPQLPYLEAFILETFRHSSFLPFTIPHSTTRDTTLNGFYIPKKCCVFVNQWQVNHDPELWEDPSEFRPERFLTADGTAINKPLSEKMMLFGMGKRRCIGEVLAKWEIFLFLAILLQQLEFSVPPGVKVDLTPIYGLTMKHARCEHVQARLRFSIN

As for `O=C1NCN(c2ccccc2)C12CCN(CCCC(c1ccc(F)cc1)c1ccc(F)cc1)CC2`, the values for the activity change, negative = inhibition in [1] (at 17.2 µM (top of the series)) and in [1] (at 38 µM (top of the series)) were -2.84% and 1.17%, respectively. For the same compound, the Potency in [2] was 12.6 µM (active).
For the compound `Cc1ccc(Cl)c(Nc2ccccc2C(=O)O)c1Cl`, the activity change, negative = inhibition in test [1] (at 17.2 µM (top of the series)) is -18.4%; in test [1] (at 38 µM (top of the series)) it was -15.5%; in test [3] (at 17.2 µM (top of the series)), -24% and 22.1%; in [3] (at 38 µM (top of the series)), 0.114%. The Potency entry in test [2] is “inactive”.
`CN(C)C(=O)Oc1ccc[n+](C)c1`: the activity change, negative = inhibition in test [1] (at 17.2 µM (top of the series)) was 8.22%; in test [1] (at 38 µM (top of the series)) it was 9.9%; in test [3] (at 17.2 µM (top of the series)), 4.78%; in test [3] (at 38 µM (top of the series)), 12%. Besides, the Potency entry in test [2] was “inactive”.
Turning to `CCOC(=O)C1=C(C)NC(C)=C(C(=O)OC)C1c1cccc(Cl)c1Cl` (centres undefined), the activity change, negative = inhibition in test [1] (at 17.2 µM (top of the series)) is -7.25%.
Regarding `c1cnc(N2CCN(Cc3ccc4c(c3)OCO4)CC2)nc1`, the activity change, negative = inhibition was -7.76% in test [1] (at 17.2 µM (top of the series)) and 13.9% in test [1] (at 38 µM (top of the series)). Further, the Potency in test [2] is 6.31 µM (active) and 3.16 µM (active) and 2 µM (active).
As to `Cc1scc2c1N(C(=O)CN1CCN(C)CC1)c1ccccc1NC2=O`, the activity change, negative = inhibition in test [1] (at 17.2 µM (top of the series)) is 4.19%; in test [1] (at 38 µM (top of the series)), 15.1%; in test [3] (at 17.2 µM (top of the series)) it was -41.8% (active); in test [3] (at 38 µM (top of the series)), -72.8% (active). Also, the Potency result in test [2] is “inactive”.
For the compound `CCCOc1ccccc1-c1nc2n[nH]nc2c(=O)[nH]1`, the activity change, negative = inhibition in [1] (at 17.2 µM (top of the series)) is -18.5%; in test [1] (at 38 µM (top of the series)), -7.91%; in [3] (at 17.2 µM (top of the series)) it was 14.8%; in test [3] (at 38 µM (top of the series)) it was 2.4%. Besides, the Potency in [2] is 5.01 µM (active) and 3.98 µM (active).
`CC(=O)Nc1nnc(S(N)(=O)=O)s1`: the activity change, negative = inhibition in [1] (at 17.2 µM (top of the series)) is 2.87%; in test [1] (at 38 µM (top of the series)), 2.53%; in test [3] (at 17.2 µM (top of the series)), -0.673% and -9.62%; in [3] (at 38 µM (top of the series)), 2.29%. In test [2], the Potency result was “inactive”.
Consider `CCOC(=O)C1=C(C)NC(C)=C(C(=O)OC)C1c1cccc([N+](=O)[O-])c1` (centres undefined), for which, in [1] (at 17.2 µM (top of the series)), the activity change, negative = inhibition was -25.4%.
`Cc1nc2ccccn2c(=O)c1CCN1CCC(C(=O)c2ccc(F)cc2)CC1`: the activity change, negative = inhibition in test [1] (at 17.2 µM (top of the series)) is -5.86%; in [1] (at 38 µM (top of the series)), 5.6%. Besides, in test [2], the Potency entry is “inactive”.
On the same counts, the results for `CCN(CC)CCOCCOC(=O)C1(c2ccccc2)CCCC1` are -7.4%, 16.3% and 12.6 µM (active).
As to `CN(C)CC/C=C1\c2ccccc2COc2ccccc21`, the figures for the activity change, negative = inhibition in test [1] (at 17.2 µM (top of the series)), in test [1] (at 38 µM (top of the series)) and in [3] (at 17.2 µM (top of the series)) were 22.2%, 23.8% and -44.9% (active), respectively. Moreover, the Potency in test [2] is 12.6 µM (active) and 5.01 µM (active) and 15.8 µM (active).
For `CCCCNC(=O)NS(=O)(=O)c1ccc(C)cc1`, the activity change, negative = inhibition in [1] (at 17.2 µM (top of the series)) was -5% and 1.1%; in test [1] (at 38 µM (top of the series)), 6.49%; in test [3] (at 17.2 µM (top of the series)), -4.27%; in test [3] (at 38 µM (top of the series)) it was 12.5%. For the same compound, the Potency entry in [2] was “inactive”. In addition, the Potency in test [4], in [5], in [6], in [7], in [8] and in test [9] was > 92 µM each time.
With `C(=C\c1ccccc1)/CN1CCN(C(c2ccccc2)c2ccccc2)CC1`, in test [1] (at 17.2 µM (top of the series)), the activity change, negative = inhibition is -4.86%.
Consider `C[n+]1cc2c3c(ccc2c2ccc4cc5c(cc4c21)OCO5)OCO3`, for which the activity change, negative = inhibition in test [1] (at 17.2 µM (top of the series)) is -119% (active); in [1] (at 38 µM (top of the series)) it was -111% (active); in test [3] (at 38 µM (top of the series)) it was -48.1% (active). In addition, the Potency in test [2] is 3.98 µM (active) and 10 µM (active).
In the case of `Cc1nc2sccn2c(=O)c1CCN1CCC(=C(c2ccc(F)cc2)c2ccc(F)cc2)CC1`, the activity change, negative = inhibition in [1] (at 17.2 µM (top of the series)) was -9.89%; in test [1] (at 38 µM (top of the series)) it was -17.2%. For the same compound, the Potency entry in test [2] is “inactive”.
With `CC1=NS(=O)(=O)c2cc(Cl)ccc2N1`, the activity change, negative = inhibition in test [1] (at 17.2 µM (top of the series)) was 5.8% and -6.56%; in test [1] (at 38 µM (top of the series)), -8.76%; in test [3] (at 17.2 µM (top of the series)) it was -1.94% and 7.03%; in test [3] (at 38 µM (top of the series)) it was 2.63%. The Potency in test [2] was 7.94 µM (active) and 3.16 µM (active) and 2 µM (active).
Turning to `COc1ccc(CCN(C)CCCC(C#N)(c2cc(OC)c(OC)c(OC)c2)C(C)C)cc1OC` (centres undefined), the activity change, negative = inhibition in test [1] (at 17.2 µM (top of the series)) is -6.26%.
On the same count and under the same terms, the same measure for `CC(=O)OC(C)C[N+](C)(C)C` (centres undefined): 11.1%.
Take `CC(=O)Oc1cc(C(C)C)c(OCCN(C)C)cc1C`: the activity change, negative = inhibition in test [1] (at 17.2 µM (top of the series)) is 7.18%; in [1] (at 38 µM (top of the series)), 22.7%. In addition, the Potency in test [2] is 7.94 µM (active) and 3.16 µM (active).
For `COc1cc(C(=O)OCCCN2CCCN(CCCOC(=O)c3cc(OC)c(OC)c(OC)c3)CC2)cc(OC)c1OC`, the activity change, negative = inhibition in test [1] (at 17.2 µM (top of the series)) was 24.5%; in test [1] (at 38 µM (top of the series)), 15.7%.
In the case of `C[C@H](CS)C(=O)N1CCC[C@H]1C(=O)O`, the activity change, negative = inhibition in test [1] (at 17.2 µM (top of the series)) is -1.77%; in [1] (at 38 µM (top of the series)), 3.53%; in [3] (at 17.2 µM (top of the series)), 2%; in test [3] (at 38 µM (top of the series)), -1.57%. Further, the Potency result in test [2] was “inactive”.
As for `c1ccc2c(c1)CCCC2C1=NCCN1` (centres undefined), the activity change, negative = inhibition in test [1] (at 17.2 µM (top of the series)) is 6.93%.
With `CN1CCN(CC(=O)N2c3ccccc3C(=O)Nc3cccnc32)CC1`, the activity change, negative = inhibition in test [1] (at 17.2 µM (top of the series)) was -3.75% and 6.17%; in test [1] (at 38 µM (top of the series)), 9.42%; in [3] (at 17.2 µM (top of the series)), -94.8% (active). In addition, the Potency entry in test [2] was “inactive”.
With `CCNC(=O)N1CCN(CCCC(c2ccc(F)cc2)c2ccc(F)cc2)CC1`, the activity change, negative = inhibition in test [1] (at 38 µM (top of the series)) is 1.34%.
For the compound `CCCC(C(=O)OCCN(CC)CC)(c1ccccc1)c1ccccc1`, the activity change, negative = inhibition in test [1] (at 17.2 µM (top of the series)) was 16.9%; in test [1] (at 38 µM (top of the series)), 20.9%. In addition, the Potency result in test [2] is “inactive”.
As to `CNCCCN1c2ccccc2CCc2ccccc21`, the activity change, negative = inhibition in test [1] (at 17.2 µM (top of the series)) is 29.5% and 18.8%.
Turning to `CCN(CC)CCNC(=O)c1ccc(NC(C)=O)cc1`, the activity change, negative = inhibition was -5.32% in [1] (at 17.2 µM (top of the series)), 9.43% in test [1] (at 38 µM (top of the series)), -13.8% in test [3] (at 17.2 µM (top of the series)) and -8.68% in test [3] (at 38 µM (top of the series)). Moreover, in test [2], the Potency entry was “inactive”.
